Compound activity deposited in PubChem by several laboratories.
UBC13 inh – UBC13 polyubiquitin chain formation inhibitors, primary screen, biochemical, TR-FRET, uHTS; Ubiquitin-conjugating enzyme E2 N (Homo sapiens), P61088; inhibition, % at 20 µM; 330,000 tested, 0.47% active; AID 485273, 2010; in the data active = inhibition above about 45%, passing the limit was not always enough
DNA FID counter – compounds displacing fluorescent DNA intercalator, primary screen, artefact control for HCV NS3 helicase inhibitor project, biochemical, FID fluorescence. DNA fluorescent intercalator displacement. inhibition, % at 7.9 µM. 290,000 tested, 0.17% active; in the data active = inhibition above about 37%;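 also: 0% = vehicle and 100% = reference compound; higher means more ethidium bromide displaced from hairpin DNA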
PREPL inh – PREPL enzyme inhibitors, primary screen, biochemical, fluorescence polarization. Prolyl endopeptidase-like (Homo sapiens), Q4J6C6. recombinant PREPL, fluorescence polarization activity-based probe. inhibition, % at 5.96 µM. 320,000 tested, 0.68% active. AID 2751, 2010; in the data active = inhibition above about 43%;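 also: 0% = enzyme with DMSO and 100% = wells lacking enzyme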
RAD54 inh – inhibitors of human RAD54 branch migration, primary screen, biochemical, fluorescence, single point; inhibition, % at 10.4 µM; 360,000 tested, 0.14% active; DNA repair and recombination protein RAD54-like (Homo sapiens), Q92698; RAD54 Holliday junction branch migration, FAM/BHQ fluorescence; AID 602329, 2012;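 active = mean normalized replicate activity at least 40 and at least half of replicates scoring 40 or more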;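 also: 0% = median of neutral control wells and 100% = median of positive control wells; inhibitors cause a drop in the FAM fluorescence signal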
Target sequence (Q92698 whole entry, looked up): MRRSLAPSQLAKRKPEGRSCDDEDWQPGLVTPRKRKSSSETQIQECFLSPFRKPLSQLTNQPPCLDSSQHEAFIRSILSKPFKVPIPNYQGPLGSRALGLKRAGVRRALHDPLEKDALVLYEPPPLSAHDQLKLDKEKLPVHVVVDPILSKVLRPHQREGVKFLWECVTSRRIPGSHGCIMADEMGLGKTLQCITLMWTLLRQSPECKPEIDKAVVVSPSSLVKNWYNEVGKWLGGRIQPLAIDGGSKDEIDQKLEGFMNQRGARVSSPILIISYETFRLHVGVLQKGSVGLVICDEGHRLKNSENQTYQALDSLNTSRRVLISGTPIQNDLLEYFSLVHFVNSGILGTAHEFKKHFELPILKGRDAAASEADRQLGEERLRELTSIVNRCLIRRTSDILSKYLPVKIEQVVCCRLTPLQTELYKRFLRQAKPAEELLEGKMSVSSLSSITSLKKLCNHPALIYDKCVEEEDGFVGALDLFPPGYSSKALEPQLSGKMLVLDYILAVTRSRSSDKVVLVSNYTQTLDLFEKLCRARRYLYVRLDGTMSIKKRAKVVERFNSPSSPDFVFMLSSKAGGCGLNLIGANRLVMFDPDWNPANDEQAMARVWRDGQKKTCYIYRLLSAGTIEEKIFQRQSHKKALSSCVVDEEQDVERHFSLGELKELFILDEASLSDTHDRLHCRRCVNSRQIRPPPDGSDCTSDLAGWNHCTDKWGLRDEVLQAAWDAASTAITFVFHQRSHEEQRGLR
RAD52 anneal inh – RAD52 DNA annealing inhibitors, primary screen, biochemical, FRET, single point, set 2; DNA repair protein RAD52 homolog (Homo sapiens), P43351; recombinant RAD52 DNA annealing, FRET fluorescence; inhibition, % at 18.7 µM; 360,000 tested, 0.46% active; AID 651710, 2012;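 active = every replicate showing at least 50% inhibition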
beta cell repl – inducers of MIN6 beta-cell proliferation, primary screen, ATP luminescence, uHTS; MIN6 cells proliferation, ATPlite luminescence, 48 h; cells starved in 0.2% serum; 100% = growth in 10% serum; proliferation, % at 10 µM; 330,000 tested, 0.29% active;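 active = compounds whose signal lies at least 3.5 SD above the mean of all wells on their plate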;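 also: 0% = DMSO-treated cells in low-serum medium and 100% = 10% serum control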
Casp3 counter – CASP3 inhibitor validation, counterassay for project on UBE2N polyubiquitination blockers, biochemical, one dose | 1,400 tested, 4% active | inhibition, % at 20 µM | shares compounds with UBC13 inh | Recombinant caspase-3, Caspase-Glo 3/7 luminescence, 60 min;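 active = mean inhibition across replicates above about 26%, limit read from the data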;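 also: plate controls were DMSO with caspase-3 for no effect and DMSO wells lacking enzyme for full effect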
UBC13 confirm – UBC13 polyubiquitination inhibitors, single-point retest, confirmation, biochemical, TR-FRET, single concentration; 1,400 tested, 68% active; AID 488859, 2010; inhibition, % at 10 µM; shares compounds with UBC13 inh; in the data active = inhibition above about 45%
The depositor's hits bear a star; x = no result shown. Sampled rows, rich in hits. Any-hit rate of the full collection: about 1.3%.

SMILES	UBC13 inh	DNA FID counter	PREPL inh	RAD54 inh	RAD52 anneal inh	beta cell repl	Casp3 counter	UBC13 confirm
CCCCCc1cc(=O)oc2c(C(CCN3CCCCC3)c3cc(OC)c(OC)c(OC)c3)c(OC)cc(OC)c12 (stereo not given)	81*	x	-12	17	47	-9	3	46*
CCN(C(=O)CN1CCCCC1)c1c(N)n(Cc2ccccc2)c(=O)[nH]c1=O	0	x	3	-1	-21	-1	x	x
C[C@@H]1CN([C@H](C)CO)C(=O)Cc2cc(NC(=O)Nc3ccc4c(c3)OCO4)ccc2O[C@H]1CN(C)Cc1ccc(Oc2ccccc2)cc1	x	x	x	0	-13	x	x	x
COc1cccc(NC(=O)N[C@@H]2C=C[C@H](CC(=O)Nc3ccccc3)O[C@H]2CO)c1	x	x	x	3	-6	x	x	x
C[C@H]1CCCCO[C@@H](CN(C)C(=O)NC2CCCCC2)[C@@H](C)CN([C@@H](C)CO)C(=O)c2cc(NS(=O)(=O)c3ccc(F)cc3)ccc2O1	x	x	x	-7	32	x	x	x
CCOc1ccc(NC(=O)NNC(=O)c2ccc3ccccc3c2O)cc1	49*	-8	6	-2	-4	-1	-2	16
CN(C)CCCN(C(=O)c1ccc(S(=O)(=O)N(C)C)cc1)c1nc2cc3c(cc2s1)OCO3	33	11	24	24	0	-1	x	x
Cc1cc(C(=O)O)ccc1-c1ccc(/C=C2\NC(=O)N(Cc3ccccc3Cl)C2=O)o1	-6	8	29	x	x	-2	x	x
O=C(C[C@@H]1CC[C@@H](NS(=O)(=O)c2ccccc2)[C@@H](CO)O1)N1CCN(c2ccccc2)CC1	x	x	x	x	-4	x	x	x
Nc1c(Cl)ncnc1N/N=C/c1cccc(O)c1	62*	0	25	x	-10	-3	81*	-8
Cc1ccccc1N(C(=O)c1snc(C(N)=O)c1N)C(C(=O)NC1CCCC1)c1ccco1 (stereo not given)	28	-39	x	5	-17	0	x	x
O=C1/C(=C/c2cccc([N+](=O)[O-])c2)CSc2ccc(Cl)cc21	49*	4	4	x	-4	0	1	83*
CN(CCNC(=O)CCCOc1cc(=O)n(C)c2ccccc12)Cc1ccccc1	51*	6	-12	x	-2	1	4	68*
Cc1ccc2[nH]c3c(N4CCN(Cc5ccc6c(c5)OCO6)CC4)ncnc3c2c1	x	3	x	x	x	x	x	x
NCCNc1ccc(C(=O)N2c3ccccc3Sc3ccccc32)cc1[N+](=O)[O-]	65*	32	-14	-4	-30	-4	-2	111*
Cc1ccccc1OCC(=O)Nn1c(COc2ccccc2)nc2ccccc2c1=O	-4	-18	-9	1	x	0	x	x
CC=Cc1ccc2n(c1=O)C[C@H]1[C@H](CO)[C@@H](C(=O)NCc3ccc(F)cc3)N(Cc3cncnc3)[C@@H]21 (mixture of isomers)	x	x	x	-6	-19	x	x	x
C#CCOCCOCCOCCNc1nc(N2CCN(C(=O)[C@H](CCCN=C(N)N)n3cc(C(N)[C@@H](C)CC)nn3)CC2)nc(N2CCN(C(=O)[C@H](CC(N)=O)n3cc([C@@H](N)CC(N)=O)nn3)CC2)n1 (stereo not given in full)	64*	x	12	-51	13	2	2	51*
Clc1ccc2c(c1)CNc1c(ncnc1N1CCOCC1)O2	50*	-10	1	-3	x	-1	-2	41
C=C(C)COc1ccc(-c2[nH]ncc2Oc2cccc(OC)c2)c(O)c1	68*	-4	6	0	x	-5	-4	68*
CC(C)NC(=O)N1CC2(C1)[C@H](c1ccccc1)[C@@H](CO)N2Cc1cccnc1	x	x	x	x	-10	x	x	x
COc1ccc(Nc2cc(Nc3cc(OC)c(OC)c(OC)c3)ncn2)cc1	55*	-28	28	3	-11	-2	-1	58*
Cc1ccc(NC(=S)NCc2cccs2)cc1	52*	-1	-3	x	x	-1	2	6
C[C@H]1CCCCO[C@H](CN(C)S(=O)(=O)c2ccccc2)[C@@H](C)CN([C@@H](C)CO)C(=O)c2cc(NS(C)(=O)=O)ccc2O1	x	x	x	11	-13	x	x	x
CCOC(=O)CCCSc1nnc(CCCCCN2C(=O)c3cccc4cccc(c34)C2=O)o1	53*	-10	7	x	x	-2	-2	42
SMILES	UBC13 inh	DNA FID counter	PREPL inh	RAD54 inh	RAD52 anneal inh	beta cell repl	Casp3 counter	UBC13 confirm
Cc1ccc(S(=O)(=O)N(C)C[C@@H]2OCCCC[C@@H](C)Oc3ccc(NC(=O)Nc4cccc5ccccc45)cc3C(=O)N([C@@H](C)CO)C[C@@H]2C)cc1	x	x	x	5	7	x	x	x
COc1ccc(C2(C)CC(C)(C)Nc3ccccc32)cc1 (stereo not given)	-3	-9	-5	6	4	-3	x	x
Cc1ccc(CN2CCC(CNC(=O)c3ccc(NC(=O)C4=CSCCO4)cc3)CC2)cc1	72*	10	-5	1	-1	-2	-1	96*
O=C(C1CC1)N1CC(=O)N2[C@@H](CO)[C@@H](c3ccc(C#CCc4ccccc4)cc3)[C@@H]2C1	x	x	x	x	-7	x	x	x
COc1ccc(C[C@H]2CN3C(=NC[C@@H]3C(C)C)N2C[C@H](C)NC(=O)c2ccc(C)c(Br)c2)cc1	54*	11	15	5	23	-8	-1	44
O=C(NCc1cccs1)C1CCN(S(=O)(=O)c2cccs2)CC1	0	9	15	-10	x	-2	x	x
